Measurements taken from PubChem BioAssay (NCI).
This is part of a sample that, as a whole, favours compounds with a hit. Of some 83,000 tested, about 20% had one in any assay.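 How to read the values: 0–100, growth inhibition (40 = 60% inhibited); 0, no net growth; -100 to 0, cell death (-40 = 40% of starting cells died; -100 = all dead).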 Calls of active or inactive are those of the source. The calls were made as follows: active = growth percent below 10; inactive = the rest.

Assays:
Assay in all cases: NCI-60 one-dose screen, 48 h (100 = growth as untreated, 0 = no growth, -100 = all killed)
Conditions in all cases: 10 µM unless noted
[1] = system: SR leukemia
[2] = system: RPMI-8226 leukemia
[3] = system: OVCAR-8 ovarian
[4] = system: OVCAR-5 ovarian
[5] = system: OVCAR-4 ovarian
[6] = system: SK-OV-3 ovarian
[7] = system: IGROV1 ovarian
[8] = system: OVCAR-3 ovarian
[9] = system: HS 578T breast
[10] = system: NCI/ADR-RES ovarian
[11] = system: T-47D breast
[12] = system: BT-549 breast
[13] = system: MDA-MB-435 melanoma
[14] = system: SW-620 colon
[15] = system: MCF7 breast
[16] = system: HCT-116 colon
[17] = system: HCC-2998 colon
[18] = system: KM12 colon

Measured: growth

Oc1ccc(C2OCCO2)c2cccnc12
active: [8] 4.41% | [15] 7.84% | [16] 8.85%
inactive: [1] 31.8% | [2] 29.6% | [3] 24.6% | [4] 59.3% | [5] 15.3% | [6] 93.5% | [7] 74.2% | [9] 76.4% | [10] 27.5% | [11] 26.2% | [12] 64.2% | [13] 49.4% | [14] 22.3% | [17] 96.6% | [18] 72.4%

CSc1nn2c(-c3cc4cc(Br)ccc4oc3=O)ccnc2c1C#N
inactive: [1] 94.7% | [2] 103% | [3] 104% | [4] 112% | [5] 101% | [6] 105% | [7] 97.2% | [8] 114% | [9] 109% | [10] 110% | [11] 99.7% | [12] 105% | [13] 101% | [14] 103% | [15] 94.9% | [16] 94.3% | [17] 102% | [18] 107%

CC(C)(C)CC(C)(C)Nc1c(-c2c(O)c3ccccc3oc2=O)nc2sccn12
inactive: [1] 111% | [2] 97.7% | [3] 91% | [4] 97.5% | [5] 111% | [6] 87.2% | [7] 93.2% | [8] 109% | [9] 96.3% | [10] 98.3% | [11] 84.8% | [12] 111% | [13] 104% | [14] 96.9% | [15] 91.7% | [16] 98.2% | [17] 98.5% | [18] 107%

C(=N\Nc1nnc2n1N=C(c1ccccc1)CS2)/c1ccc(OCc2ccccc2)cc1
inactive: [1] 93.4% | [2] 86.6% | [3] 102% | [4] 114% | [5] 120% | [6] 109% | [7] 99.6% | [8] 113% | [9] 112% | [10] 96.6% | [11] 84.5% | [12] 103% | [13] 99.8% | [14] 113% | [15] 82.9% | [16] 100% | [17] 120% | [18] 102%

Cn1ccnc1C(=O)/C=C/c1ccc(C(=O)Nc2ccccc2F)cc1
inactive: [3] 15.6% | [4] 18% | [5] 37.7% | [6] 51.9% | [7] 13.5% | [9] 17.1% | [10] 21.7% | [11] 38.3% | [14] 13.5% | [15] 13.4% | [17] 88% | [18] 13.8%
active: [1] 6.83% | [2] 9.83% | [8] -4.52% | [12] -13.2% | [13] 1.95% | [16] 8.83%

C=CC(=O)NCc1cccc(Nc2ncc(Br)c(NCCCNC(=O)C3CCC3)n2)c1
inactive: [4] 10.2% | [10] 35.8%
active: [1] 2.53% | [2] -14.7% | [3] 5.56% | [5] -2% | [6] -42% | [7] 1.89% | [8] -33.4% | [9] -14.1% | [11] -12% | [12] -50.2% | [13] -51.4% | [14] 0.584% | [15] 1.62% | [16] 4.93% | [17] -48.6% | [18] 4.95%

CC/C(=C(/c1ccc(Cl)cc1)c1ccc(OCCN(CC)CC)cc1)c1ccc(OC)cc1
active: [1] -26% | [2] -21.4%
inactive: [3] 60.4% | [4] 61.5% | [5] 70% | [6] 89.8% | [7] 60.4% | [8] 65.8% | [9] 81.5% | [10] 69.7% | [11] 39.1% | [12] 67.7% | [13] 69.1% | [14] 40.2% | [15] 13.7% | [16] 34.2% | [17] 54.7% | [18] 35.1%

CC1(C)CC(=O)C2=C(C1)OC(C(=O)c1ccccc1)C2c1cccc(Oc2ccccc2)c1 (stereo unspecified)
inactive: [1] 26.2% | [2] 34.6% | [3] 48.5% | [4] 88.7% | [5] 28.6% | [6] 64% | [7] 89.5% | [8] 64.2% | [9] 68.4% | [10] 38.3% | [12] 40.1% | [13] 44.5% | [14] 54.2% | [15] 28.5% | [16] 33.8% | [17] 71.9% | [18] 37.7%
active: [11] 5.71%

Cn1ccnc1C(=O)/C=C/c1ccc(C(=O)Nc2c(F)c(F)c(F)c(F)c2F)cc1
inactive: [3] 20.6% | [4] 13.1% | [5] 22.4% | [6] 62.1% | [9] 48.5% | [12] 22.4% | [13] 48.7% | [15] 13%
active: [1] -17.4% | [2] -9.03% | [7] 0.574% | [8] -4% | [10] 7.31% | [11] 9.11% | [14] -14.3% | [16] -21.5% | [17] -4.74% | [18] -58.7%

CC(=O)OCC(=O)O[C@@H]1C[C@]2(C(C)C)O[C@@]1(C)[C@@H]1CC[C@@H](C)[C@H]1[C@@H]2OC(=O)/C=C/c1ccccc1
inactive: [1] 78.4% | [2] 73.7% | [3] 25% | [4] 99.8% | [5] 87.9% | [6] 87.7% | [7] 106% | [8] 90.9% | [10] 21.7% | [11] 48.6% | [13] 95% | [14] 104% | [15] 77.8% | [16] 81.5% | [17] 101% | [18] 90.2%
active: [9] -18% | [12] 2.51%

COc1cc(-c2ccc(-c3ccc(C(=N)N)s3)s2)cc(OC)c1OC
inactive: [3] 13.9% | [4] 64.6% | [5] 45.1% | [6] 85% | [7] 71.7% | [9] 44.1% | [10] 77.9% | [11] 39.3% | [12] 61.7% | [17] 49.7% | [18] 27.7%
active: [1] -20.7% | [2] -34.7% | [8] 3.44% | [13] -34.8% | [14] -15.5% | [15] -6.02% | [16] -21.5%

N#CC1=C(N)Oc2c(ccc3cccnc23)C1c1ccccc1 (stereo unspecified)
inactive: [1] 35.2% | [2] 11.6% | [3] 45.2% | [4] 56.3% | [5] 44.9% | [6] 58.3% | [7] 42.4% | [9] 35.6% | [11] 50.4% | [12] 51.8% | [14] 29% | [15] 24.6% | [16] 22.2% | [17] 50.4% | [18] 25.2%
active: [8] -6.82% | [10] -11.2% | [13] -47.4%

COc1cc2c(c(OC)c1OC)CCC(c1cccc(C(=O)Nc3ccccc3Br)c1)O2 (stereo unspecified)
inactive: [1] 75.6% | [2] 83% | [3] 80.1% | [4] 90.6% | [5] 85.3% | [6] 81% | [7] 89.2% | [8] 100% | [9] 86.2% | [10] 99.2% | [11] 68.6% | [12] 69.6% | [13] 94% | [14] 99.6% | [15] 91.8% | [16] 74.7% | [17] 90% | [18] 101%

C#Cc1cccc(Nc2nc(Cl)nc3cc(NC(=O)CCl)ccc23)c1
active: [1] -39.7% | [2] -47.6% | [3] -23.9% | [4] -92% | [5] -66.4% | [6] -18.9% | [7] -59.8% | [8] -88.1% | [9] -14% | [10] -14.4% | [11] -44.7% | [12] -89.3% | [13] -76.7% | [14] -77.8% | [15] -49.5% | [16] -90.1% | [17] -84% | [18] -62.5%

COc1cc(C(=O)n2nc(NCCCc3ccccc3)c3cc(N)ccc32)cc(OC)c1OC
inactive: [1] 52.3% | [2] 69.5% | [3] 82.8% | [4] 93.3% | [5] 105% | [6] 104% | [7] 110% | [8] 101% | [9] 111% | [10] 68.4% | [11] 66% | [12] 97.1% | [13] 99% | [14] 112% | [15] 89.3% | [16] 90.1% | [17] 105% | [18] 88.5%

C#CCOc1cc(/C=N/Nc2nc(-c3ccc(OC)cc3)cs2)ccc1O
inactive: [1] 74.4% | [2] 63.3% | [3] 87.9% | [4] 97.1% | [5] 71.7% | [6] 99.4% | [7] 91.8% | [8] 86.3% | [9] 95.8% | [10] 85.1% | [11] 61.2% | [12] 84.5% | [13] 94.7% | [14] 94.8% | [15] 68.9% | [16] 76.5% | [17] 92.4% | [18] 88.6%

CC(=O)O[C@H]1CC[C@@]2(C)C(=CC[C@@H]3[C@@H]2CC[C@]2(C)C(Cl)=C(c4nc5ccc(Cl)cn5c4NC(C)(C)C)C[C@@H]32)C1
inactive: [1] 93% | [2] 93.9% | [3] 96.9% | [4] 91.5% | [5] 90.3% | [6] 105% | [7] 87.9% | [8] 100% | [9] 85.6% | [10] 95.4% | [11] 94.4% | [12] 105% | [13] 93.8% | [14] 98.3% | [15] 91.9% | [16] 86.6% | [17] 112% | [18] 94.5%
